Reference: PubChem BioAssay (Tox21)
Records with an inconclusive call do not appear. A number with no mark means an inactive call. Active and inactive are the calls of the source. Unless noted, calls follow the shape of the full dose curve.

Assay: qHTS assay for small molecule agonists of the antioxidant response element (ARE) signaling pathway - cell viability counter screen (AID 743203); also: nearly all actives have a fitted effect of over 55% in size
Settings: ARE-bla HepG2 viability, CellTiter-Glo luminescence, 16 h; series mostly up to 73.3 µM; viability change, negative = cytotoxic: at the top concentration
Outline: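 CellSensor ARE-bla HepG2 cells, 2,000 per well, rested 5 hrs at 37C/5% CO2, then exposed to compound in DMSO for 16 hrs; viability read as CellTiter-Glo luminescence after 30 min at room temperature, in the reporter wells.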
% is scaled to controls: 0 for no effect and ±100 for the full control effect.

| SMILES | viability change, negative = cytotoxic | Potency |
| --- | --- | --- |
| COc1ccc(CCN(C)CCCC(C#N)(c2cc(OC)c(OC)c(OC)c2)C(C)C)cc1OC (configuration not stated) | -0.703% |  |
| O=c1cc(CO)occ1O | -0.628% |  |
| NS(=O)(=O)c1cc(C(=O)O)cc(N2CCCC2)c1Oc1ccccc1 | -5.82% |  |
| CCOC(C)(C)C | 0.711% [at 94.8 µM] |  |
| C=CCCCCCCCCC=O | -1.88% |  |
| NC(=O)c1cn(Cc2c(F)cccc2F)nn1 | 11.8% |  |
| O=C(O)CCCl | 1.14% [at 94.8 µM] |  |
| CC(=O)c1ccccc1O | 2.61% |  |
| COC(=O)CCSCCC(=O)OC | 15.3% |  |
| CC(=O)N(CC(O)CO)c1c(I)c(C(=O)NCCO)c(I)c(C(=O)NCC(O)CO)c1I (configuration not stated) | -0.917% |  |
| Cc1[nH]c(=O)c(C#N)cc1-c1ccc2nccn2c1 | 7.16% |  |
| C=CCOCC(CC)(CO)COCC=C | -4.55% |  |
| Cc1ccc(=O)n(-c2ccccc2)c1 | 15.7% |  |
| COC(=O)c1c(Cl)c(Cl)c(C(=O)OC)c(Cl)c1Cl | -5.14% |  |
| COC(=O)NN | 2.08% [at 94.8 µM] |  |
| CC(C)(O)C#CC(C)(C)O | 0.636% [at 94.8 µM] |  |
| OCCCC1CCCCC1 | 13.1% |  |

| SMILES | viability change, negative = cytotoxic | Potency |
| --- | --- | --- |
| CC1=CC(C)C(C=O)CC1 (configuration not stated) | -2.87% |  |
| N[C@H](C(=O)O)c1ccc(O)cc1 | 9.03% [at 34.3 µM] |  |
| CO/N=C(/C(=O)N[C@@H]1C(=O)N2C(C(=O)OCOC(=O)C(C)(C)C)=C(C)CS[C@H]12)c1csc(N)n1 | -4.67% |  |
| COc1ccc2c(c1)c(CC(=O)OCC(=O)O)c(C)n2C(=O)c1ccc(Cl)cc1 | -2.3% |  |
| CCO/C([O-])=N/c1c[n+](N2CCOCC2)no1 | -1.01% |  |
| CCCCCCCCS(=O)(=O)Cl | -0.0314% [at 94.8 µM] |  |
| COC(=O)[C@@H](N)Cc1ccc(O)c(O)c1 | -6.88% |  |
| O=S(O)CO | 5.7% |  |
| ClC(Cl)(Br)Br | 2.06% |  |
| CC(C)NCC(O)c1ccc(NS(C)(=O)=O)cc1 (configuration not stated) | -0.166% [at 94.8 µM] |  |
| COC(=O)C1=C(C)NC(C)=C(C(=O)OC)C1c1ccccc1[N+](=O)[O-] |  | inactive |
| CCCCNC(=O)NCCCC | -0.125% |  |
| CCC(C)S (configuration not stated) | 9.9% [at 3.74 µM] |  |
| N#Cc1ccc(C2CCCc3cncn32)cc1 (configuration not stated) | -17.7% [at 34.3 µM] |  |
| CCCCOCCOCCOCc1cc2c(cc1CCC)OCO2 |  | inactive |
| CC(C)(CC(=O)O)C(=O)O | -8.46% |  |
| CN1CCC(=C2c3ccccc3CC(=O)c3sccc32)CC1 | -11.4% |  |

Assay: qHTS assay for small molecule activators of the heat shock response signaling pathway - cell viability counter screen (AID 743209; active = well fitted cell-killing curve with a large enough effect in the repeat runs; also: nearly all actives have a fitted effect of over 50% in size)
Settings: HSE-bla HeLa viability, CellTiter-Glo luminescence, 5 h; series mostly up to 62.6 µM; activity change, negative = cytotoxicity: at the top concentration
Outline: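 CellSensor HSE-bla HeLa cells, plated overnight at 37 C/5% CO2, were exposed to compounds in DMSO for 5 h at 37 C. Viability was then read in the same wells by CellTiter-Glo luminescence after 30 min at room temperature.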

| SMILES | activity change, negative = cytotoxicity | outcome |
| --- | --- | --- |
| COc1ccc(CCN(C)CCCC(C#N)(c2cc(OC)c(OC)c(OC)c2)C(C)C)cc1OC (configuration not stated) | 6.65% |  |
| O=c1cc(CO)occ1O | 5.3% |  |
| NS(=O)(=O)c1cc(C(=O)O)cc(N2CCCC2)c1Oc1ccccc1 | 2.85% |  |
| CCOC(C)(C)C | 1.6% [at 81.1 µM] |  |
| C=CCCCCCCCCC=O | 6.07% |  |
| NC(=O)c1cn(Cc2c(F)cccc2F)nn1 | 24.5% |  |
| O=C(O)CCCl | 2.36% [at 81.1 µM] |  |
| NC(CSCC(=O)O)C(=O)O (configuration not stated) | 0.556% |  |
| CC(=O)c1ccccc1O | 0.776% |  |
| COC(=O)CCSCCC(=O)OC | -3.04% |  |
| CC(=O)N(CC(O)CO)c1c(I)c(C(=O)NCCO)c(I)c(C(=O)NCC(O)CO)c1I (configuration not stated) | -0.693% |  |
| Cc1[nH]c(=O)c(C#N)cc1-c1ccc2nccn2c1 | -9.38% |  |
| C=CCOCC(CC)(CO)COCC=C | 2.93% |  |
| Cc1ccc(=O)n(-c2ccccc2)c1 | 20.4% |  |
| COC(=O)c1c(Cl)c(Cl)c(C(=O)OC)c(Cl)c1Cl | -7.45% |  |
| COC(=O)NN | 2.58% [at 81.1 µM] |  |
| CC(C)(O)C#CC(C)(C)O | 10.3% [at 81.1 µM] |  |

| SMILES | activity change, negative = cytotoxicity | outcome |
| --- | --- | --- |
| OCCCC1CCCCC1 | 0.867% |  |
| CC1=CC(C)C(C=O)CC1 (configuration not stated) | 5.52% |  |
| CO/N=C(/C(=O)N[C@@H]1C(=O)N2C(C(=O)OCOC(=O)C(C)(C)C)=C(C)CS[C@H]12)c1csc(N)n1 | 13.9% |  |
| COc1ccc2c(c1)c(CC(=O)OCC(=O)O)c(C)n2C(=O)c1ccc(Cl)cc1 | 5.07% |  |
| CCO/C([O-])=N/c1c[n+](N2CCOCC2)no1 | 3.69% |  |
| CCCCCCCCS(=O)(=O)Cl | -1.75% [at 81.1 µM] |  |
| COC(=O)[C@@H](N)Cc1ccc(O)c(O)c1 | 5.27% |  |
| O=S(O)CO | 10.1% |  |
| ClC(Cl)(Br)Br | -3.61% |  |
| CC(C)NCC(O)c1ccc(NS(C)(=O)=O)cc1 (configuration not stated) | 4.59% [at 81.1 µM] |  |
| COC(=O)C1=C(C)NC(C)=C(C(=O)OC)C1c1ccccc1[N+](=O)[O-] |  | inactive |
| CCCCNC(=O)NCCCC | 3.7% |  |
| CCC(C)S (configuration not stated) | -3.21% [at 2.7 µM] |  |
| N#Cc1ccc(C2CCCc3cncn32)cc1 (configuration not stated) | -8.03% [at 29.1 µM] |  |
| CCCCOCCOCCOCc1cc2c(cc1CCC)OCO2 |  | inactive |
| CC(C)(CC(=O)O)C(=O)O | -8.15% |  |
| CN1CCC(=C2c3ccccc3CC(=O)c3sccc32)CC1 | -4.25% |  |

Assay: qHTS assay for small molecule activators of the heat shock response signaling pathway (AID 743210; active = well fitted activation curve with a large enough effect in the signal ratio in the repeat runs, with a control signal flat, not every such curve was filed as active; the % refers to the signal ratio;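 also: HeLa cells with beta-lactamase reporter driven by heat shock elements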)
Settings: HeLa HSE-bla reporter, beta-lactamase ratio, 5 h; series mostly up to 62.6 µM; activation: at the top concentration
Outline: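 HeLa HSE-bla cells, overnight plating; cpd in DMSO 5 h, 37 C; LiveBLAzer B/G FRET substrate 2.5 h RT; fluorescence intensity read.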

| SMILES | activation | outcome |
| --- | --- | --- |
| COc1ccc(CCN(C)CCCC(C#N)(c2cc(OC)c(OC)c(OC)c2)C(C)C)cc1OC (configuration not stated) | -1.2% |  |
| O=c1cc(CO)occ1O | -0.764% |  |
| NS(=O)(=O)c1cc(C(=O)O)cc(N2CCCC2)c1Oc1ccccc1 | -1.87% |  |
| CCOC(C)(C)C | -0.422% [at 81.1 µM] |  |
| C=CCCCCCCCCC=O | 3.13% |  |
| NC(=O)c1cn(Cc2c(F)cccc2F)nn1 | 0.89% |  |
| O=C(O)CCCl | -0.782% [at 81.1 µM] |  |
| NC(CSCC(=O)O)C(=O)O (configuration not stated) | 0.404% |  |
| CC(=O)c1ccccc1O | -0.456% |  |
| COC(=O)CCSCCC(=O)OC | 0.0861% |  |
| CC(=O)N(CC(O)CO)c1c(I)c(C(=O)NCCO)c(I)c(C(=O)NCC(O)CO)c1I (configuration not stated) | 0.975% |  |
| Cc1[nH]c(=O)c(C#N)cc1-c1ccc2nccn2c1 | 1.04% |  |
| C=CCOCC(CC)(CO)COCC=C | -1.21% |  |
| Cc1ccc(=O)n(-c2ccccc2)c1 | -0.4% |  |
| COC(=O)c1c(Cl)c(Cl)c(C(=O)OC)c(Cl)c1Cl |  | inactive |
| COC(=O)NN | -1.71% [at 81.1 µM] |  |
| CC(C)(O)C#CC(C)(C)O | -0.021% [at 81.1 µM] |  |

| SMILES | activation | outcome |
| --- | --- | --- |
| OCCCC1CCCCC1 | -1.41% |  |
| CC1=CC(C)C(C=O)CC1 (configuration not stated) | -0.559% |  |
| N[C@H](C(=O)O)c1ccc(O)cc1 | 0.6% [at 29.1 µM] |  |
| CO/N=C(/C(=O)N[C@@H]1C(=O)N2C(C(=O)OCOC(=O)C(C)(C)C)=C(C)CS[C@H]12)c1csc(N)n1 | 4.28% |  |
| COc1ccc2c(c1)c(CC(=O)OCC(=O)O)c(C)n2C(=O)c1ccc(Cl)cc1 | -0.25% |  |
| CCO/C([O-])=N/c1c[n+](N2CCOCC2)no1 | -0.0409% |  |
| CCCCCCCCS(=O)(=O)Cl | -0.529% [at 81.1 µM] |  |
| COC(=O)[C@@H](N)Cc1ccc(O)c(O)c1 | 0.355% |  |
| O=S(O)CO | -0.0585% |  |
| ClC(Cl)(Br)Br | 0.149% |  |
| CC(C)NCC(O)c1ccc(NS(C)(=O)=O)cc1 (configuration not stated) | -0.0496% [at 81.1 µM] |  |
| COC(=O)C1=C(C)NC(C)=C(C(=O)OC)C1c1ccccc1[N+](=O)[O-] | 0.178% |  |
| CCCCNC(=O)NCCCC | 0% |  |
| N#Cc1ccc(C2CCCc3cncn32)cc1 (configuration not stated) | 0.179% [at 29.1 µM] |  |
| CCCCOCCOCCOCc1cc2c(cc1CCC)OCO2 |  | inactive |
| CC(C)(CC(=O)O)C(=O)O | -0.149% |  |
| CN1CCC(=C2c3ccccc3CC(=O)c3sccc32)CC1 | -0.589% |  |
